# In PubChem BioAssay (NCATS):
# Inconclusive results are not listed. A call without a number means that no potency is given here. Activity calls are given as the source filed them. Unless noted, calls follow the shape of the dose curve; as a rule, active = well fitted curve in the direction sought with a large enough effect; inconclusive = small, poorly fitted or top-dose-only effect, or another doubt; inactive = no such curve, though single readings can be large; an effect the other way counts as inactive or inconclusive.
# Experiments:
# [1] = qHTS for Inhibitors of the Aldehyde Dehydrogenase Family (ALDH1A2, ALDH1A3, ALDH2, ALDH3A1) (AID 2061307); also: nearly all actives have a fitted effect of over 50% in size; as to potency: test system not described further here; potency is read from the fitted curve at half-maximal effect
# [2] = target: Aldehyde dehydrogenase, mitochondrial (Homo sapiens) (UniProt P05091); test: qHTS for Inhibitors of the Aldehyde Dehydrogenase Family (ALDH2) Primary screen (AID 2061308); also: nearly all actives have a fitted effect of over 55% in size
# [3] = target: Retinaldehyde dehydrogenase 3 (Homo sapiens) (UniProt P47895); test: qHTS for Inhibitors of the Aldehyde Dehydrogenase Family (ALDH1A3) Validation screen (AID 2061312); also: nearly all actives have a fitted effect of over 45% in size
# [4] = target: Retinaldehyde dehydrogenase 3 (Homo sapiens) (UniProt P47895); test: qHTS for Inhibitors of the Aldehyde Dehydrogenase Family (ALDH1A3) Primary screen (AID 2061315)
# [5] = target: Aldehyde dehydrogenase, mitochondrial (Homo sapiens) (UniProt P05091); test: qHTS for Inhibitors of the Aldehyde Dehydrogenase Family (ALDH2) Confirmatory screens (AID 2061303; active = well fitted inhibition curve with a large enough effect; title and protocol of this record describe different tests; also: nearly all actives have a fitted effect of over 45% in size)
# [6] = target: Aldehyde dehydrogenase 1A1 (Homo sapiens) (UniProt P00352); test: qHTS for Inhibitors of the Aldehyde Dehydrogenase Family (ALDH1A1) Confirmatory screens (AID 2061316); also: nearly all actives have a fitted effect of over 65% in size; also: potency is read from the fitted curve at half-maximal effect
# [7] = target: Retinaldehyde dehydrogenase 3 (Homo sapiens) (UniProt P47895); test: qHTS for Inhibitors of the Aldehyde Dehydrogenase Family (ALDH1A3) Confirmatory screens (AID 2061311); also: nearly all actives have a fitted effect of over 60% in size; also: potency is read from the fitted curve at half-maximal effect
# [8] = target: Retinal dehydrogenase 2 (Homo sapiens) (UniProt O94788); test: qHTS for Inhibitors of the Aldehyde Dehydrogenase Family (ALDH1A2) Confirmation screens (AID 2061314); also: nearly all actives have a fitted effect of over 65% in size; also: potency is read from the fitted curve at half-maximal effect
# [9] = BET inhibitor-based combinations targeting novel dependencies in MECOM-rearranged (r) AML: SET-2 cell line (AID 2202231); settings: SET-2 AML cells viability, CellTiter-Glo luminescence, 48 h; viability: stronger effect = lower value, concentration not given here; also: potency is read from the fitted curve at half-maximal effect; nearly all actives have a fitted effect of over 35% in size
# Outline: (§1)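 500 cells/well; 11-pt dose curve; 48 h, standard incubator; CellTiter-Glo luminescence after 15 min RT; DMSO/empty-well normalization; AUC plus Z-AUC (mean-centered within each line).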
# [10] = BET inhibitor-based combinations targeting novel dependencies in MECOM-rearranged (r) AML: OCI-AML3 cell line (AID 2202232); settings: Potency: OCI-AML3 viability; also: potency is read from the fitted curve at half-maximal effect; nearly all actives have a fitted effect of over 35% in size
# Outline: as §1
# [11] = BET inhibitor-based combinations targeting novel dependencies in MECOM-rearranged (r) AML: MV-4-11 cell line (AID 2202233); also: potency is read from the fitted curve at half-maximal effect; nearly all actives have a fitted effect of over 45% in size
# Outline: (§2)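 Cells were plated at 500 per well and exposed to each drug across an 11-point dose range for 48 hr at standard incubator conditions. Viability was read by CellTiter-Glo luminescence, and activity was expressed as AUC and per-cell-line Z-transformed AUC.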
# [12] = BET inhibitor-based combinations targeting novel dependencies in MECOM-rearranged (r) AML: HNT-34 cell line (AID 2202234); also: potency is read from the fitted curve at half-maximal effect; nearly all actives have a fitted effect of over 35% in size
# Outline: as §2
smiles,measurement,setting,value
CCc1nn2c(=O)cc(C3=CCNCC3)nc2s1,Potency,[1],inactive
COc1ccccc1CN[C@H]1C2CCN(CC2)[C@H]1C(c1ccccc1)c1ccccc1,Potency,[2],inactive
same,Potency,[3],inactive
same,Potency,[4],inactive
CCOc1ccc(CCNC(=O)c2cc3cnccc3n2Cc2cccc(C)n2)cc1OCC,Potency,[5],inactive
same,Potency,[2],inactive
same,Potency,[4],inactive
same,Potency,[6],inactive
COc1ccc(C(C)(C)C)cc1CN[C@H]1C2CCN(CC2)[C@H]1C(c1ccccc1)c1ccccc1,Potency,[2],inactive
same,Potency,[3],inactive
same,Potency,[4],inactive
CC1=C(C)C(=O)C(CC[C@](C)(O)CCC[C@H](C)CCC[C@H](C)CCCC(C)C)=C(C)C1=O,Potency,[1],inactive
same,Potency,[2],inactive
same,Potency,[7],10.1 µM (active)
same,Potency,[8],4.49 µM (active)
same,Potency,[6],inactive
NC(N)=Nc1ccc2[nH]c3c(c2c1)C[C@@]1(O)C2Cc4ccc(O)c5c4[C@@]1(CCN2CC1CC1)[C@H]3O5,Potency,[1],inactive
N[C@@]1(c2ccccc2Cl)CCC=CC1=O,Potency,[1],inactive
C[C@@H]1C[C@@H](O)[C@]2(O)O[C@@H]3C[C@@]4(C=O)C(CC[C@@H]5C4CC[C@]4(C)[C@@H](C6=CC(=O)OC6)CC[C@]54O)C[C@H]3O[C@@H]2O1 (some centres not stated),Potency,[2],inactive
O=c1[nH]c(CN2CCNCC2)nc2ccccc12,Potency,[1],inactive
Oc1ccc(C2=CCNCC2)cc1O,Potency,[1],inactive
CC(=O)c1ccc(N=[N+]=[N-])cc1,Potency,[1],8.96 µM (active)
C=C1C(=O)O[C@@H]2[C@H]3C(=C)[C@@H](O)C[C@H]3C(=C)C[C@@H](O)[C@@H]12,Potency,[2],inactive
CO[C@@H]1C[C@H](O[C@H]2CC[C@]3(C)C4CC[C@]5(C)[C@@H](C6=CC(=O)OC6)[C@@H](OC(C)=O)C[C@]5(O)C4CC[C@@H]3C2)OC(C)[C@H]1O (some centres not stated),Potency,[1],inactive
C/C(=C\c1csc(C)n1)[C@@H]1C[C@@H]2O[C@@H]2CCC[C@H](C)[C@H](O)[C@@H](C)C(=O)C(C)(C)[C@@H](O)CC(=O)O1,Potency,[2],inactive
same,Potency,[3],inactive
same,Potency,[4],inactive
same,Potency,[9],0.0332 µM (active)
same,Potency,[10],0.0209 µM (active)
same,Potency,[11],0.0332 µM (active)
same,Potency,[12],0.0235 µM (active)
Cc1cc(C)c(OP(=O)(OCc2c(-c3ccccc3)no[n+]2[O-])Oc2c(C)cc(C)cc2C)c(C)c1,Potency,[1],12.6 µM (active)
same,Potency,[4],inactive
same,Potency,[6],2.01 µM (active)
CC(=O)N(C)CC#CCN1CCC(O)CC1,Potency,[1],inactive
CC(=O)OCC1=C(C(=O)O)N2C(=O)C(NC(=O)CCCC(N)C(=O)O)C2SC1 (configuration not stated),Potency,[5],inactive
same,Potency,[7],inactive
COC1CC(OC2CCC3(C=O)C(CCC4C3CCC3(C)C(C5=CC(=O)OC5)CCC43O)C2)OC(C)C1O (configuration not stated),Potency,[2],inactive
COC1CC(O[C@H]2CC[C@]3(C)C4CC[C@]5(C)[C@@H](C6=CC(=O)OC6)[C@@H](OC(C)=O)C[C@]5(O)C4CC[C@@H]3C2)OC(C)C1O[C@@H]1O[C@H](CO)[C@@H](O)[C@H](O)[C@H]1O (some centres not stated),Potency,[2],inactive
CCCn1c(C)c(C(=O)c2ccc3ccccc3c2)c2ccccc21,Potency,[1],inactive
same,Potency,[7],inactive
same,Potency,[8],inactive
same,Potency,[6],inactive
O=C(CNC12CC3CC(CC(C3)C1)C2)c1ccc(Cl)cc1,Potency,[1],inactive
COc1ccc(-c2nc(CS(=O)CC(=O)N3CCC4(CC3)OCCO4)c(C)o2)cc1 (configuration not stated),Potency,[1],inactive
O=S(=O)(Nc1ccc(-c2ccccc2)cc1)c1ccc(NCc2cccc(Cl)c2O)cc1,Potency,[1],25.2 µM (active)
same,Potency,[8],25.2 µM (active)
same,Potency,[4],inactive
C[C@H]1O[C@@H](O[C@H]2CC[C@]3(CO)C4CC[C@]5(C)[C@@H](C6=CC(=O)OC6)CC[C@]5(O)[C@@H]4CC[C@H]3C2)[C@H](O)[C@H](O)[C@@H]1O[C@@H]1O[C@H](CO)[C@@H](O)[C@H](O)[C@H]1O (some centres not stated),Potency,[2],inactive
same,Potency,[8],inactive
same,Potency,[4],inactive
same,Potency,[6],inactive
C[C@@H]1CCC/C=C/[C@H]2C[C@@H](O)C[C@@H]2[C@@H](O)/C=C/C(=O)O1,Potency,[2],inactive
same,Potency,[4],inactive
C[C@@H]1O[C@@H](OC2CCC3(C=O)C(CCC4C3CCC3(C)C(C5=CC(=O)OC5)C(O)CC43O)C2)[C@H](O)[C@H](O)[C@H]1O[C@@H]1O[C@H](CO)[C@@H](O)[C@H](O)[C@H]1O (some centres not stated),Potency,[2],inactive
C/C=C(/C)C(=O)O[C@H]1[C@@H]2[C@H](C)C(=O)O[C@@H]2C[C@@H](C)[C@@H]2C=CC(=O)[C@]21C,Potency,[2],inactive
same,Potency,[4],inactive
C#CCO[C@H]1CN2CCC1CC2,Potency,[2],inactive
same,Potency,[4],inactive
C[C@@H]1O[C@@H](O[C@H]2CC[C@@]3(C)C(CC[C@@H]4C3CC[C@]3(C)[C@@H](C5=CC(=O)OC5)CC[C@]43O)C2)[C@H](O[C@@H]2O[C@H](CO)[C@@H](O)[C@H](O)[C@H]2O)[C@H](O)[C@H]1O (some centres not stated),Potency,[2],inactive
same,Potency,[4],inactive
COC1CC(O[C@H]2CC[C@@]3(C)C(CCC4C3CC[C@]3(C)C(C5=CC(=O)OC5)CCC43O)C2)OC(C)C1OC1OC(COC2OC(CO)C(O)C(O)C2O)C(O)C(O)C1O (some centres not stated),Potency,[2],inactive
same,Potency,[4],inactive
CC(C)=CCC[C@]1(C)C=Cc2c(O)c3c(c(CC=C(C)C)c2O1)O[C@]12C(=C[C@@H]4CC1C(C)(C)O[C@@]2(C/C=C(/C)C(=O)O)C4=O)C3=O,Potency,[2],inactive
same,Potency,[4],inactive
CC(=O)OC[C@H](N)C(=O)c1ccccc1,Potency,[2],inactive
same,Potency,[4],inactive
